What was measured:
Assay in all cases: PBM binding z-score (relative to random genomic background probes); higher = stronger binding; sequences stand for … in GC…GCGATTGACAGCGTAGAATGAAGG
[1] = test system: PPARg:RXRa DBDmut IVT, anti-RXR (DBD mutation: RXRa K156A/R161A, NR concentration 270 nM, RXRa partner concentration 90 nM)
In short: (§1)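 Ligand-free nuclear receptor dimers were bound for 1 h to custom Agilent 4×180K protein-binding microarrays. Detection used antibodies against each partner (one per run). Binding z-scores rest on regression-normalized fluorescence, with random background probes as the reference.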

[2] = test system: PPARg:RXRa IVT, anti-PPARg (NR concentration 270 nM, RXRa partner concentration 90 nM)
In short: as §1

[3] = test system: PPARg DBDmut:RXRa IVT, anti-PPARg (DBD mutation: PPARg1 K132A/R137A, NR concentration 270 nM, RXRa partner concentration 90 nM)
In short: as §1

[4] = test system: PPARg DBDmut IVT, anti-PPARg (DBD mutation: PPARg1 K132A/R137A, NR concentration 270 nM)
In short: as §1

[5] = test system: PPARg homodimer (NR concentration 180 nM)
In short: as §1

[6] = test system: PXR:RXRa (NR concentration 270 nM, RXRa partner concentration 90 nM)
In short: as §1

[7] = test system: PXR homodimer (NR concentration 270 nM)
In short: as §1

[8] = test system: RARa:RXR (NR concentration 270 nM, RXRa partner concentration 90 nM)
In short: as §1

[9] = test system: RARa homodimer (NR concentration 270 nM)
In short: as §1

[10] = test system: RARb:RXRa (NR concentration 270 nM, RXRa partner concentration 90 nM)
In short: as §1

Sequence: TCTTGTAGATCGACAGGAGGTTAAGAAAGATCGA
- PBM binding z-score [1]: 0.885
- PBM binding z-score [2]: 0.145
- PBM binding z-score [3]: 0.496
- PBM binding z-score [4]: 0.679
- PBM binding z-score [5]: -0.189
- PBM binding z-score [6]: 0.501
- PBM binding z-score [7]: -0.189
- PBM binding z-score [8]: 0.459
- PBM binding z-score [9]: -0.333
- PBM binding z-score [10]: 0.401

Sequence: CCTGCTAGGTCAATGGACAGCTAAAGCAGCTCGC
- PBM binding z-score [1]: 3.92
- PBM binding z-score [2]: 3.11
- PBM binding z-score [3]: -0.347
- PBM binding z-score [4]: -0.89
- PBM binding z-score [5]: 0.928
- PBM binding z-score [6]: 0.497
- PBM binding z-score [7]: -0.327
- PBM binding z-score [8]: 1.2
- PBM binding z-score [9]: -0.377
- PBM binding z-score [10]: 3.75

Sequence: CGAACTACGTCAAGGACAGTGAATCTCCGCACGC
- PBM binding z-score [1]: -0.146
- PBM binding z-score [2]: -0.464
- PBM binding z-score [3]: -0.384
- PBM binding z-score [4]: -0.387
- PBM binding z-score [5]: -0.76
- PBM binding z-score [6]: -0.445
- PBM binding z-score [7]: 0.128
- PBM binding z-score [8]: -0.00341
- PBM binding z-score [9]: -0.551
- PBM binding z-score [10]: 0.27

Sequence: CAAACTAAGTCAAGAGGTCAAAGTCCGCTTCCCG
- PBM binding z-score [1]: 2.44
- PBM binding z-score [2]: 3.45
- PBM binding z-score [3]: 0.624
- PBM binding z-score [4]: 0.834
- PBM binding z-score [5]: 4.63
- PBM binding z-score [6]: 5.85
- PBM binding z-score [7]: 2.97
- PBM binding z-score [8]: 6.57
- PBM binding z-score [9]: 2
- PBM binding z-score [10]: 4.35

Sequence: TCTAGCAGGCCAGAGGGCCACTCAAGAGGTACGG
- PBM binding z-score [1]: 0.914
- PBM binding z-score [2]: -0.0389
- PBM binding z-score [3]: -0.285
- PBM binding z-score [4]: -0.851
- PBM binding z-score [5]: -0.331
- PBM binding z-score [6]: -0.535
- PBM binding z-score [7]: -0.284
- PBM binding z-score [8]: -0.732
- PBM binding z-score [9]: -0.342
- PBM binding z-score [10]: 0.248

Sequence: CCTACTGGGCCATCAGGTCATTAATATCAACGTT
- PBM binding z-score [1]: 4.28
- PBM binding z-score [2]: 5.01
- PBM binding z-score [3]: 0.502
- PBM binding z-score [4]: 0.269
- PBM binding z-score [5]: 2.46
- PBM binding z-score [6]: 1.25
- PBM binding z-score [7]: 0.741
- PBM binding z-score [8]: 1.51
- PBM binding z-score [9]: 0.585
- PBM binding z-score [10]: 1.94

Sequence: TCTCGGGGGACACGAAAGGTCAGAGCTCGACATC
- PBM binding z-score [1]: 3.01
- PBM binding z-score [2]: 4.33
- PBM binding z-score [3]: 6.64
- PBM binding z-score [4]: 6.38
- PBM binding z-score [5]: 5.71
- PBM binding z-score [6]: 5.07
- PBM binding z-score [7]: 1.76
- PBM binding z-score [8]: 5.57
- PBM binding z-score [9]: 2.64
- PBM binding z-score [10]: 4.48

Sequence: CCTTACGGGTCGCGAGGTTATAGCACGACGAGCG
- PBM binding z-score [1]: 0.357
- PBM binding z-score [2]: 1.14
- PBM binding z-score [3]: -0.25
- PBM binding z-score [4]: -0.857
- PBM binding z-score [5]: 1.41
- PBM binding z-score [6]: 2.63
- PBM binding z-score [7]: -0.189
- PBM binding z-score [8]: 3.62
- PBM binding z-score [9]: -0.132
- PBM binding z-score [10]: 2.23

Sequence: CGTCCAAAGTCAAGGTCAGTGAAAGAGACTCGAA
- PBM binding z-score [1]: 0.62
- PBM binding z-score [2]: 0.874
- PBM binding z-score [3]: -0.185
- PBM binding z-score [4]: -0.414
- PBM binding z-score [5]: 2.49
- PBM binding z-score [6]: 2.05
- PBM binding z-score [7]: 1.01
- PBM binding z-score [8]: 2.47
- PBM binding z-score [9]: 0.742
- PBM binding z-score [10]: 3.62

Sequence: CGTCCAAGGTCATAGGAGCTCAGTGAAGACAGAT
- PBM binding z-score [1]: 2.78
- PBM binding z-score [2]: 3.29
- PBM binding z-score [3]: 1.43
- PBM binding z-score [4]: -0.573
- PBM binding z-score [5]: 2.6
- PBM binding z-score [6]: 4.27
- PBM binding z-score [7]: 1.07
- PBM binding z-score [8]: 4.66
- PBM binding z-score [9]: 0.0934
- PBM binding z-score [10]: 5.1

Sequence: CAAACTAGGTCAAGAGGTCACAGTCCGCTTCCCG
- PBM binding z-score [1]: 8.51
- PBM binding z-score [2]: 8.53
- PBM binding z-score [3]: 3.61
- PBM binding z-score [4]: 2.62
- PBM binding z-score [5]: 6.23
- PBM binding z-score [6]: 5.99
- PBM binding z-score [7]: 1.56
- PBM binding z-score [8]: 7.64
- PBM binding z-score [9]: 2.8
- PBM binding z-score [10]: 5.67

Sequence: ATCGAAAGGTAGAAGGTGAGTATACCCACCCGAA
- PBM binding z-score [1]: -0.39
- PBM binding z-score [2]: 0.667
- PBM binding z-score [3]: 1.35
- PBM binding z-score [4]: -0.025
- PBM binding z-score [5]: 0.231
- PBM binding z-score [6]: 0.0568
- PBM binding z-score [7]: 0.241
- PBM binding z-score [8]: 0.388
- PBM binding z-score [9]: 0.608
- PBM binding z-score [10]: 0.615

Sequence: AGTCAAAGTTCTGGACGAGGTAACGTAAAGCACG
- PBM binding z-score [1]: -0.983
- PBM binding z-score [2]: 0.272
- PBM binding z-score [3]: 0.288
- PBM binding z-score [4]: 0.0438
- PBM binding z-score [5]: -0.146
- PBM binding z-score [6]: -0.238
- PBM binding z-score [7]: -0.479
- PBM binding z-score [8]: 0.0945
- PBM binding z-score [9]: 0.0553
- PBM binding z-score [10]: 0.168

Sequence: AGAATGAGGTTACCAAAGACCAGGGAAACGCTTG
- PBM binding z-score [1]: 3.86
- PBM binding z-score [2]: 3.33
- PBM binding z-score [3]: 0.85
- PBM binding z-score [4]: 0.62
- PBM binding z-score [5]: 0.291
- PBM binding z-score [6]: 1.22
- PBM binding z-score [7]: -0.349
- PBM binding z-score [8]: 2.06
- PBM binding z-score [9]: -0.134
- PBM binding z-score [10]: 2.11

Sequence: ATATGTAGGTTATCTGGTCATTCAGTTTGCGCAT
- PBM binding z-score [1]: 7.43
- PBM binding z-score [2]: 7.03
- PBM binding z-score [3]: 4.79
- PBM binding z-score [4]: 3.41
- PBM binding z-score [5]: 2.41
- PBM binding z-score [6]: 1.26
- PBM binding z-score [7]: 1.14
- PBM binding z-score [8]: 0.738
- PBM binding z-score [9]: 1.75
- PBM binding z-score [10]: 1.42

Sequence: TAGCGTAGGTCATTGGGCCAGTATAGTACGCATC
- PBM binding z-score [1]: 1.8
- PBM binding z-score [2]: 3.26
- PBM binding z-score [3]: 0.193
- PBM binding z-score [4]: -0.343
- PBM binding z-score [5]: 1.85
- PBM binding z-score [6]: 2.07
- PBM binding z-score [7]: -0.335
- PBM binding z-score [8]: 2.36
- PBM binding z-score [9]: -0.0783
- PBM binding z-score [10]: 3.74

Sequence: TCTATTAATTGATTAGGGCAACCGAAACAGCGGA
- PBM binding z-score [1]: 1.84
- PBM binding z-score [2]: 1.09
- PBM binding z-score [3]: 0.728
- PBM binding z-score [4]: 1.07
- PBM binding z-score [5]: 2.22
- PBM binding z-score [6]: 0.386
- PBM binding z-score [7]: 1.53
- PBM binding z-score [8]: 0.419
- PBM binding z-score [9]: 2.52
- PBM binding z-score [10]: 0.75

Sequence: TTACCAAGGTGAAGGTCGTTGAACCCTCTGTAGA
- PBM binding z-score [1]: 1.76
- PBM binding z-score [2]: 3.38
- PBM binding z-score [3]: 0.136
- PBM binding z-score [4]: 0.367
- PBM binding z-score [5]: 0.968
- PBM binding z-score [6]: 3.18
- PBM binding z-score [7]: 0.277
- PBM binding z-score [8]: 3.4
- PBM binding z-score [9]: -0.283
- PBM binding z-score [10]: 2.4

Sequence: TTACCTAGGTGAGCTGAGGTCGTTGATCCAACTC
- PBM binding z-score [1]: 3.01
- PBM binding z-score [2]: 3.01
- PBM binding z-score [3]: -0.362
- PBM binding z-score [4]: 0.266
- PBM binding z-score [5]: 0.32
- PBM binding z-score [6]: 3.55
- PBM binding z-score [7]: 0.214
- PBM binding z-score [8]: 1.94
- PBM binding z-score [9]: -1.28
- PBM binding z-score [10]: 0.93

Source: the supplement of paper PMC6555819
